Consider 14 compounds from PubChem BioAssay (NCATS).

Holding throughout (assay): Primary qHTS to identify gynecologic anti-cancer compounds using libraries of approved drugs and bioactive compounds (AID 1345084); note: nearly all actives have a fitted effect of over 55% in size
One assay concerns C33A. To be noted: Gynecologic cancer cell panel viability, ATPlite luminescence, 48 h; series mostly up to 57.5 µM. In outline:
(§1)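 Cells, 1,000 per well, were allowed to settle for 16 h at 37 C before compound addition. Five concentrations were tested for 48 h, and viability was read by ATPlite luminescence after 15 min at room temperature.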
Background: ATP-based viability assays read luminescence as a measure of living cells.

In a further assay the test system is CAOV3. To be noted: Gynecologic cancer cell panel viability, ATPlite luminescence, 48 h; series mostly up to 57.5 µM. In outline:
as §1

A further assay concerns CASKI. To be noted: Gynecologic cancer cell panel viability, ATPlite luminescence, 48 h; series mostly up to 57.5 µM. The procedure, abridged: as §1
In a further assay the test system is Es-2. To be noted: Gynecologic cancer cell panel viability, ATPlite luminescence, 48 h; series mostly up to 57.5 µM. The procedure, abridged: as §1
Another assay deals with HeLa. To be noted: Gynecologic cancer cell panel viability, ATPlite luminescence, 48 h; series mostly up to 57.5 µM. In outline: as §1
A further assay has as its system Hek293T. To be noted: Gynecologic cancer cell panel viability, ATPlite luminescence, 48 h, control line for the selectivity index; series mostly up to 57.5 µM. In outline: as §1
For a further assay, the system named is JEG-3. To be noted: Gynecologic cancer cell panel viability, ATPlite luminescence, 48 h; series mostly up to 57.5 µM. The procedure, abridged: as §1
The test system of another assay is OV90. To be noted: Gynecologic cancer cell panel viability, ATPlite luminescence, 48 h; series mostly up to 57.5 µM. In outline:
as §1

In a further assay the test system is PA-1. To be noted: Gynecologic cancer cell panel viability, ATPlite luminescence, 48 h; series mostly up to 57.5 µM. In outline: as §1
A further assay deals with SKOV3. To be noted: Gynecologic cancer cell panel viability, ATPlite luminescence, 48 h; series mostly up to 57.5 µM. In outline:
as §1

Another assay relates to Tov-21-G. To be noted: Gynecologic cancer cell panel viability, ATPlite luminescence, 48 h; series mostly up to 57.5 µM. In outline:
as §1

A further assay relates to Tov112D. To be noted: Gynecologic cancer cell panel viability, ATPlite luminescence, 48 h; series mostly up to 57.5 µM. In outline: as §1

Results filed as inconclusive are left out. A number with no mark means an inactive call. Calls of active or inactive are those of the source. Calls come from the whole dose curve; as a rule, active = well fitted cell-killing curve with a large enough effect; inconclusive = small, poorly fitted or top-dose-only effect, or effect the other way; inactive = flat fitted curve, though single readings scatter.
% is set by controls: 0 for no effect and ±100 for the full control effect; potency is the fitted concentration of half-maximal effect.

As for `CC(C)(O)/C=C/CC(C)(O)C1C(O)CC2(C)C3CCC4C(C)(C)C(=O)CCC4(C)C3CCC12C` (stereo not drawn), the Potency entry in the assay on C33A, with CAOV3, in the assay on CASKI, with Es-2, in the assay with HeLa and in the assay on Hek293T was “inactive” throughout. The Potency entry in the assay with JEG-3, in the assay on OV90, in the assay on PA-1, in the assay on SKOV3, with Tov-21-G and in the assay with Tov112D was “inactive” throughout.

In the case of `CC1(C=O)CC[C@]2(C(=O)O[C@@H]3O[C@H](CO)[C@@H](O)[C@H](O)[C@H]3O)CC[C@]3(C)C(=CCC4[C@@]5(C)C[C@H](O)[C@H](O[C@@H]6OC[C@@H](O)[C@H](O)[C@H]6O)[C@@](C)(CO)C5CC[C@]43C)C2C1` (stereo partly drawn), the activity change, negative = cytotoxicity in the assay on C33A was -2.32% [at 11.6 µM]; in the assay on CAOV3, -2.27% [at 11.6 µM]; in the assay with CASKI it was 0.835% [at 11.6 µM]; with Es-2 it was -7.22% [at 11.6 µM]; in the assay on HeLa, -5.1% [at 11.6 µM]; in the assay on Hek293T, -2.72% [at 11.6 µM]. The activity change, negative = cytotoxicity with JEG-3 was 12.1% [at 11.6 µM]; with OV90 it was 9.96% [at 11.6 µM]; with PA-1 it was -2% [at 11.6 µM]; with SKOV3 it was 1.41% [at 11.6 µM]; in the assay with Tov-21-G, -1.76% [at 11.6 µM]; in the assay on Tov112D, -0.249% [at 11.6 µM].

Turning to `C/C1=C\CCC2=C[C@@H](OC2=O)c2c(C)coc2C1`, the Potency entry with C33A, in the assay on CAOV3, with CASKI, in the assay on Es-2, in the assay with HeLa and in the assay on Hek293T was “inactive” each time. Besides, the Potency result in the assay on JEG-3, with OV90, with PA-1, in the assay on SKOV3, with Tov-21-G and in the assay with Tov112D was “inactive” in each case.

Take `O=C(O)c1cc(I)ccc1NC(=O)[C@H](Cc1ccccc1)NCc1ccccc1`: the Potency entry with C33A, with CAOV3, with CASKI, in the assay on Es-2, with HeLa and in the assay with Hek293T was “inactive” throughout. Moreover, the Potency entry in the assay with JEG-3, in the assay with OV90, with PA-1, in the assay with SKOV3, in the assay on Tov-21-G and with Tov112D was “inactive” in each case.

For the compound `COc1c2c(c(C)c3c1C(=O)OC3)O[C@@]1(C)CCC3(C(C)(C)O)OC(=O)CC[C@]3(C)[C@H]1C2` (stereo partly drawn), the Potency entry with C33A, in the assay with CAOV3, with CASKI, in the assay with Es-2, with HeLa and in the assay with Hek293T was “inactive” throughout. Besides, the Potency entry with JEG-3, in the assay on OV90, in the assay on PA-1, in the assay with SKOV3, in the assay with Tov-21-G and in the assay with Tov112D was “inactive” in each case.

Turning to `CC(=O)OC[C@@]12C(=O)C[C@@H](C)[C@]3(C[C@@H](c4ccoc4)O[C@H]3OC(C)=O)[C@H]1CCC[C@]21CO1`, the Potency entry in the assay on C33A, in the assay with CAOV3, in the assay with CASKI, in the assay with Es-2, with HeLa and with Hek293T was “inactive” in each case. Further, the Potency entry in the assay with JEG-3, in the assay with OV90, in the assay with PA-1, in the assay with SKOV3, in the assay on Tov-21-G and in the assay with Tov112D was “inactive” in each case.

Regarding `Nc1nc2c(c(=O)[nH]1)C[C@@H](CCc1ccc(C(=O)N[C@@H](CCC(=O)O)C(=O)O)cc1)CN2`, the Potency in the assay with C33A was 631 nM (active); with CASKI it was 282 nM (active); in the assay on Es-2, 282 nM (active); in the assay on HeLa, 282 nM (active); in the assay with Hek293T, 316 nM (active); in the assay on JEG-3 it was 10000 nM (active). In addition, the Potency in the assay on OV90 is 501 nM (active); in the assay on PA-1, 282 nM (active); in the assay on Tov-21-G, 100 nM (active); with Tov112D it was 1260 nM (active). Moreover, the Potency result in the assay on CAOV3 and in the assay with SKOV3 was “inactive” throughout.

As to `CC1=C2C[C@H]3O[C@@]3(C)CCC3O[C@@]3(C)C[C@@]2(O)OC1=O` (stereo partly drawn), the Potency entry in the assay with C33A, with CAOV3, in the assay on CASKI, in the assay on Es-2, in the assay with HeLa and in the assay with Hek293T was “inactive” each time. Besides, the Potency result with JEG-3, in the assay with OV90, with PA-1, in the assay with SKOV3, in the assay with Tov-21-G and in the assay with Tov112D was “inactive” in each case.

As for `COC(=O)C1=CO[C@@H](O[C@@H]2O[C@H](CO)[C@@H](O)[C@H](O)[C@H]2O)[C@H]2[C@@H]1CC(OC)O[C@@H]2C` (stereo partly drawn), the Potency result in the assay with C33A, in the assay on CAOV3, with CASKI, in the assay with Es-2, in the assay on HeLa and in the assay with Hek293T was “inactive” in each case. Moreover, the Potency entry with JEG-3, with OV90, in the assay with PA-1, in the assay on SKOV3, in the assay on Tov-21-G and with Tov112D was “inactive” throughout.

On to `CC(=O)O[C@H]1C[C@@]2(C)[C@@H](CC[C@H]3[C@@]4(C)C=CC(=O)[C@@H](C)[C@@H]4[C@H](O)C(=O)[C@@]32C)/C1=C(/CCC=C(C)C)C(=O)O`, for which the Potency result in the assay with C33A, in the assay on CAOV3, with CASKI, in the assay on Es-2, with HeLa and in the assay with Hek293T was “inactive” in each case. For the same compound, the Potency entry in the assay on JEG-3, with OV90, with PA-1, in the assay with SKOV3, in the assay with Tov-21-G and in the assay on Tov112D was “inactive” in each case.

Consider `CC(=O)O[C@@H]1[C@@H](O)[C@H](C)O[C@@H](O[C@H]2[C@@H]3C=CO[C@@H](O[C@@H]4O[C@H](CO)[C@@H](O)[C@H](O)[C@H]4O)[C@@H]3[C@@]3(CO)O[C@@H]23)[C@@H]1OC(=O)/C=C/c1ccccc1`, for which the Potency entry in the assay on C33A, in the assay on CAOV3, with CASKI, in the assay on Es-2, in the assay on HeLa and with Hek293T was “inactive” throughout. In addition, the Potency result with JEG-3, in the assay with OV90, in the assay on PA-1, in the assay with SKOV3, in the assay on Tov-21-G and with Tov112D was “inactive” throughout.

With `C=C1C(=O)O[C@@H]2C[C@H](C)[C@@]3(O)C=C(C(C)=O)[C@]4(CC3C[C@H]12)C(=O)O[C@H]1C[C@@H](C)C(CCC(C)=O)=CC[C@H]14` (stereo partly drawn), the Potency result in the assay with C33A, in the assay with CAOV3, in the assay on CASKI, in the assay on Es-2, in the assay on HeLa and with Hek293T was “inactive” throughout. Moreover, the Potency entry with JEG-3, in the assay on OV90, with PA-1, in the assay on SKOV3, in the assay on Tov-21-G and in the assay with Tov112D was “inactive” in each case.

As to `C=C1CCCC2(C)CC3(OC)OC(=O)C(C)=C3CC12` (stereo not drawn), the Potency result in the assay with C33A, with CAOV3, in the assay with CASKI, with Es-2, in the assay with HeLa and in the assay on Hek293T was “inactive” each time. Moreover, the Potency entry in the assay with JEG-3, in the assay on OV90, in the assay with PA-1, in the assay on SKOV3, in the assay with Tov-21-G and in the assay with Tov112D was “inactive” each time.

Take `CCOc1ccc2nc(SCCN3CCOCC3)[nH]c2c1`: the Potency entry in the assay on C33A, in the assay with CAOV3, in the assay with CASKI, in the assay with Es-2, with HeLa and in the assay on Hek293T was “inactive” throughout. Besides, the Potency result with JEG-3, in the assay with OV90, in the assay with PA-1, with SKOV3, in the assay with Tov-21-G and in the assay with Tov112D was “inactive” each time.
